This is an account of results in PubChem BioAssay (NCI).

About 83,000 compounds went through this panel and 20% of them were active in at least one assay; those are over-represented in the sample as a whole.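 Percent growth is the endpoint: 0 to 100 indicates growth inhibition (40 means 60% inhibition), 0 means no net growth, and negative values indicate cell death.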 A number with no mark means an inactive call. Active and inactive are the calls of the source. How the source made its calls: active means growth percent below 10; inactive means the rest.

The test system of the experiment is SW-620 colon. Kind of experiment: NCI-60 one-dose screen, 48 h (100 = growth as untreated, 0 = no growth, -100 = all killed). The following applies: 10 µM unless noted.
In the case of `COc1c(F)ccc(C(=O)Nc2ccc3nc(NC(=O)C4CCCN(S(=O)(=O)C5CC5)C4)sc3c2)c1F` (stereo not drawn), the growth was 78.7%.

For the molecule `CCOC(=O)C1=C(N)N(c2ccccc2)C2=C(C(=O)CC(C)(C)C2)C1c1ccc(N2CCOCC2)cc1` (stereo not drawn), the growth is 101%.

For the molecule `OCC1(CCCc2ccccc2)CCCN(c2nccc3ccccc23)C1` (stereo not drawn), the growth is 39.2%.

As for `COc1ccc(/C=N/NC(=O)Cn2nc(Cc3ccc(OC)cc3)c3onc(C)c3c2=O)cc1`, the growth was 56.6%.

For `O=[N+]([O-])c1ccc(/C=C/c2nc3ccccc3n3c(=S)[nH]nc23)cc1`, the growth is 87.3%.

For `COC(=O)/C=C/c1cccc2c1C(=O)NC(C)(c1cc3ccccc3oc1=O)N2` (stereo not drawn), the growth is 72.2%.

On to `CCN(CC)c1ccc(/C=N/Nc2nc(-c3ccc(Br)cc3)cs2)c(O)c1`, for which the growth was 10.5%.

As for `O=C(c1ccccc1)C(c1c[nH]c2ccccc12)c1c[nH]c2ccccc12`, the growth was 4.95% (active).

Take `CC1(C)CC[C@]2(C(=O)Nc3ccc(Br)cc3)CC[C@]3(C)C(=CCC4[C@@]5(C)C[C@@H](O)[C@H](O)[C@@](C)(CO)C5CC[C@]43C)C2C1` (stereo partly drawn): the growth is 18.8%.

For the molecule `CC(/C=C1\SC(=S)N(CCCC(=O)NC(CC(C)C)C(=O)O)C1=O)=C\c1ccccc1` (stereo not drawn), the growth is 112%.

`Cn1cc(-c2cc(N)n3nc(-c4cn(C)c5ccccc45)cc3n2)c2cc(Br)ccc21`: the growth was -10.6% (active).

As for `Cc1ccc(NCC(=O)Cn2cc(COc3ccc(C=Nc4cnc5ccccc5c4)cc3)nn2)cc1`, the growth is 113%.

As to `Cc1ccc([C@H]2C(C(=O)c3ccc(Cl)cc3)C3(N[C@@H]2c2ccccc2)C(=O)Nc2ccc(Cl)cc23)cc1` (stereo partly drawn), the growth is 64.1%.
